Hit rate of the full screen: of about 360,000 compounds, about 3,100 (0.86%) were called active. The full list was thinned out, with actives kept by preference. Unmarked numbers belong to inactive results.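 How the source made its calls: active means inhibition or corrected inhibition above about 18%, plus a signal ratio from 0.5 to 1.5 (limit read from the data, passing the limit was not always enough); inactive means the rest.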
Biological target: Neuropilin-1 (Homo sapiens) (UniProt O14786)
Assay: modulators of CendR peptide binding to NRP-1, primary screen, biochemical, fluorescence polarization, uHTS (AID 602438)
Details: FAM-RPARPAR peptide binding to NRP-1, fluorescence polarization; at 25 µM; active compounds read high

Chain of Neuropilin-1 (Homo sapiens) (O14786 whole entry, looked up): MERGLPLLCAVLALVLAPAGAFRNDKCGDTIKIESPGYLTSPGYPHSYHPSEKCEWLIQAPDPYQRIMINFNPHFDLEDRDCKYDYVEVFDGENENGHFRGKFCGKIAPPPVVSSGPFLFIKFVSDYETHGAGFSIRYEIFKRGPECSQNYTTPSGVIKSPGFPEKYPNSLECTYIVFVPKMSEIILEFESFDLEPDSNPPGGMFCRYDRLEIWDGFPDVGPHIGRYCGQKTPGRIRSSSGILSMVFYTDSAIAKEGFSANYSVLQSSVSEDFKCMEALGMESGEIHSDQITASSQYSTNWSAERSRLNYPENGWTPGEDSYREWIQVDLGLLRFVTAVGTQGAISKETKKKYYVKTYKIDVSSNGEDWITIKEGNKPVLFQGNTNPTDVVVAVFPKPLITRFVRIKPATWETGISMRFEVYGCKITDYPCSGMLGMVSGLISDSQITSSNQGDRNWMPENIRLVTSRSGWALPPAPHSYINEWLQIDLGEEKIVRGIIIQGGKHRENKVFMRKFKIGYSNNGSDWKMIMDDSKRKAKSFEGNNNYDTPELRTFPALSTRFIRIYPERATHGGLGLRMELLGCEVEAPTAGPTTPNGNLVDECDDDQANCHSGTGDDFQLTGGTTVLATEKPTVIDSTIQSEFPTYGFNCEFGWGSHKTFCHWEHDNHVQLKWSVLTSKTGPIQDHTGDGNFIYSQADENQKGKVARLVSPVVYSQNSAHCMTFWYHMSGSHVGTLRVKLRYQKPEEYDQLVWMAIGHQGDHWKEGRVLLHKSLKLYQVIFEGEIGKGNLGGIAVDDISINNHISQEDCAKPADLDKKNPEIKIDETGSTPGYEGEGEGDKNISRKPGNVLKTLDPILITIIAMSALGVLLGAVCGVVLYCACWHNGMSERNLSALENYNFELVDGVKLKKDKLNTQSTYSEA

SMILES | inhibition
O=C(C1CCCN1S(=O)(=O)c1ccc(Br)cc1)N1CCOCC1 (stereo unspecified) | 6.9%
COC(=O)C(Cc1c[nH]c2ccccc12)NC(=O)CCNC(=O)c1ccco1 (stereo unspecified) | 22.2% (active)
COc1cc2c(=O)n(C)c3ccccc3c2cc1OC | 0%
O=S(=O)(c1ccccc1)c1nc(-c2ccccc2)oc1NCCCN1CCOCC1 | 28.7% (active)
CCOC(=O)c1c(NC(=O)COC(=O)c2ccc(S(=O)(=O)C(F)F)cc2)sc(C(=O)N(C)C)c1C | -19.4%
Cc1cc(=O)oc2c(C)c(OCC(=O)NCCN3CCOCC3)ccc12 | 25.8% (active)
O=C1OC(Cc2ccccc2)C(c2ccccc2)C1=O (stereo unspecified) | 24.2% (active)
O=C(O)c1ccc(NC(=O)c2ccc(COc3ccc(Cl)cc3)o2)cc1 | -6.7%
O=C(C/C(=N\NC(=O)c1ccccc1Br)C(F)(F)F)c1cccs1 | 0%
O=C(NCCN1CCOC1=O)C1CCC(=O)N(CCc2ccc(Cl)cc2)C1 (stereo unspecified) | -0.8%
COCCN(C(=O)COC(=O)Cc1cccc(OC)c1)c1c(N)n(Cc2ccccc2)c(=O)[nH]c1=O | 3.8%
CCOC(=O)N1CCN(CC(=O)Nc2ccc(F)cc2)CC1 | -14.8%
Cn1c(=O)c2c(nc(OCc3cccnc3)n2Cc2ccccc2)n(C)c1=O | 28.5% (active)
Cc1cc(C)c(CN2CCN(C(=O)Cn3ccc(NC(=O)OCc4ccccc4)nc3=O)CC2)c(C)c1 | 3.3%
O=C(CSCc1c(F)cccc1Cl)NCC1CCCO1 (stereo unspecified) | -9.5%
O=C(NCCCCO)C(F)(F)C(F)(F)C(F)(F)C(=O)NCCCCO | 11.3%
O=C(O)C1CCCN(CCC=C(c2ccccc2)c2ccccc2)C1 (stereo unspecified) | 1.9%
O=C(NCCCc1ccccc1)C1CCC(=O)N(CCc2ccc(Cl)cc2)C1 (stereo unspecified) | 8.8%
O=C(O)CCCN1C(=O)C2C3c4ccccc4C(c4ccccc43)[C@@H]2C1=O (stereo partly specified) | -2%
CCOC(=O)c1c(NC(=O)CCl)sc(C(=O)N(CC)CC)c1C | -0.5%
COc1ccccc1CNC(=O)C1Cc2ccccc2C(=O)O1 (stereo unspecified) | -8.4%
O=c1ccc(S(=O)(=O)N2CCCC2)cn1Cc1nc(-c2ccccc2)no1 | 3.3%
COCCOC(=O)C1=C(C)Nc2nc(C)nn2C1c1ccccc1 (stereo unspecified) | 36.8% (active)

SMILES | inhibition
CCOC(=O)CN1CC23C=CC(O2)C(C(=O)Nc2ccc(F)cc2)C3C1=O (stereo unspecified) | -3.4%
CC(=O)c1c(N)n(C)c(=O)n(C)c1=O | 5.8%
CC(NCc1ccccc1OC1CCCC1)c1ccccc1 (stereo unspecified) | -0.1%
CC1=C(C(N)=O)C(c2ccc(F)cc2)n2nc(CCCO)nc2N1 (stereo unspecified) | 6.8%
Cc1cc(Cl)ccc1C(=O)C1CCCN(C(=O)c2nonc2C)C1 (stereo unspecified) | -2.6%
COCC(=O)Nc1cc(C(=O)OC)cc(C(=O)OC)c1 | 5.2%
O=C1c2ccccc2C(=O)C1c1ccccc1 | -13.9%
O=C(CSc1nccn1-c1cccc(F)c1)NC1CCCC1 | -2.9%
CC(NCc1nc2ccccc2n1C)C12CC3CC(CC(C3)C1)C2 (stereo unspecified) | -3.5%
CC(NCCO)C(=O)C12CC3CC(CC(C3)C1)C2 (stereo unspecified) | 6.1%
COc1ccc(S(=O)(=O)N2CCCC(C(=O)Nc3ccc(NC(=O)c4ccccn4)cc3)C2)cc1 (stereo unspecified) | 0.1%
CCc1ccnc(NC(=O)Nc2ccc(OCc3ccccc3)cc2)c1 | 2.7%
CC(C)(C)C(=O)c1cnc(Nc2ccccc2)s1 | 37.4% (active)
Cc1ccccc1-c1nnc(SCC(=O)NCc2ccc3c(c2)OCO3)n1C | 38.3% (active)
CCN(CC)c1ccc(C2C3CCCCC3(O)CCN2CC(=O)Nc2ccccc2)cc1 (stereo unspecified) | -12.5%
COc1cc2c(C(=O)O)c(C)n(C)c2c2ccccc12 | -42.6%
CCCc1cc(=O)oc2c(C)c(OC(C)C(=O)NCC(O)c3ccccc3)ccc12 (stereo unspecified) | 22.4% (active)
CCCCCNC(=O)c1cccnc1SCC(=O)Nc1ccccc1OC | -0.3%
COc1cccc(CNC(=O)[C@@H]2CCCN2C(=O)[C@@H]2CCCN2C(=O)c2ccccc2)c1 | -6.2%
CCOc1ccc(/C(O)=C2/C(=O)C(=O)N(Cc3cccnc3)C2c2ccc(N(C)C)cc2)c(C)c1 (stereo unspecified) | 6.1%
CC12COC3(C(=O)Nc4ccc(Cl)cn4)CC1CCC32C (stereo unspecified) | -0.2%
CCCOc1ccc(/C(O)=C2/C(=O)C(=O)N(CCN(C)C)C2c2ccc(OC)c(OC)c2)cc1 (stereo unspecified) | 1.7%
COc1cccc(OC)c1C(=O)N1CCN(Cc2cccnc2)CC1 | 1.8%

Reference: PubChem BioAssay AID602438 (Sanford-Burnham Center for Chemical Genomics, 2012)
